# Screening results from PubChem BioAssay.
# LmPK inh = qHTS Assay for Inhibitors of Leishmania Mexicana Pyruvate Kinase (LmPK). purified LmPK, Kinase-Glo ATP luminescence, 1 h. actives 0.37% (n = 290,000). Potency, µM (titrated, usually from 57.5 µM), without a hit: at the top dose activity change, negative = inhibition, actives largely listed as inhibitors; also: potency is read from the fitted curve at half-maximal effect
# Target sequence (Q27686 whole entry, looked up): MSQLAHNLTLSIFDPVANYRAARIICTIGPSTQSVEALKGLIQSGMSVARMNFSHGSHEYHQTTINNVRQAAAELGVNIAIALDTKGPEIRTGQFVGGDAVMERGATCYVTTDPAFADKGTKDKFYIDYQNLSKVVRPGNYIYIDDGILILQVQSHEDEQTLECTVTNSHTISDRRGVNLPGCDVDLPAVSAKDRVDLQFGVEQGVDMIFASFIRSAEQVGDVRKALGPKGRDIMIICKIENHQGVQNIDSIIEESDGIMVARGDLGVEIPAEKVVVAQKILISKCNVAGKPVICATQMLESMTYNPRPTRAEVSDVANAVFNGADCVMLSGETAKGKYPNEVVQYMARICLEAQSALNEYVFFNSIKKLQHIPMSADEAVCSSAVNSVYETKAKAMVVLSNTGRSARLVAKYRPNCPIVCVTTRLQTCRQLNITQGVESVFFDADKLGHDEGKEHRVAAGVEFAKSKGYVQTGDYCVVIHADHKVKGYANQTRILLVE
#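 ATP generated from ADP (0.1 mM) and PEP (0.5 mM) by 0.1 nM LmPK over 1 h at room temperature (pH 7.2 imidazole buffer) was detected by coupled luciferase luminescence. Values were normalized to uninhibited and no-enzyme wells.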
# TbPYK inhibitor = qHTS of Trypanosoma Brucei Inhibitors; TbPYK enzyme, Kinase-Glo Plus ATP luminescence, 45 min; Potency, µM (titrated, usually from 76.8 µM), for the others: top-dose activity, negative = inhibition, actives largely listed as inhibitors; actives 0.12% (n = 410,000); also: potency is read from the fitted curve at half-maximal effect; nearly all actives have a fitted effect of over 50% in size
#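 Readout: single end-point luminescence (Kinase-Glo Plus, 10 min). Reaction conditions were TbPYK/substrate plus 130 uM ADP, 45 min at RT, pH 7.2 TEA buffer. No-enzyme wells served as controls, and data were normalized before concentration-response fitting.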
# VACV mCherry inh = qHTS for Stage-Specific Inhibitors of Vaccinia Orthopoxvirus: mCherry Reporter Primary qHTS | actives 0.63% (n = 310,000) | Potency, µM (series often up to 36.5 µM), without a hit: at the highest dose activity change, negative = inhibition, hits mostly inhibitors | Vaccinia virus mCherry reporter infection, fluorescence; calls by dose curve; tested in A549 cells; also: potency is read from the fitted curve at half-maximal effect; nearly all actives have a fitted effect of over 35% in size
# HCMV inh = qHTS Assay for inhibitors of the human cytomegalovirus (HCMV). HFF cells, HCMV-luciferase reporter, 72 h; hits give low values. activity change, negative = inhibition, % at 57.5 µM. actives 4.5% (n = 410,000). AID 1259415, 2018; in the data active = activity change below about -60%; inconclusive = no clear call, values can overlap the other calls; inactive = above about -39%
#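 Luciferase read-out from HCMV-luciferase-infected HFFs (MOI 1 PFU/cell) 72 h post infection at 37C; compounds added after 16 h cell attachment; activity normalized between buffer-only basal and Salinomycin (10uM) inhibitor controls.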
# Vaccinia Venus = qHTS for Stage-Specific Inhibitors of Vaccinia Orthopoxvirus: Venus Reporter Primary qHTS; Vaccinia virus Venus reporter expression, fluorescence; Potency, µM (doses to about 36.5 µM), for inactives: at the highest dose activity change, negative = inhibition, actives largely listed as inhibitors; actives 0.46% (n = 330,000); AID 720580, 2013; calls by dose curve; tested in A549 cells; also: potency is read from the fitted curve at half-maximal effect; nearly all actives have a fitted effect of over 30% in size
# An asterisk follows results filed as active; i = inactive; ? = inconclusive; . = not tested or not shown; ! = not active in a repeat; [ ] = remark or other dose. The list is not random: actives were taken first. Their share in the collection is about 5%. Unless noted, calls follow the shape of the dose curve; as a rule, active = well fitted curve in the direction sought with a large enough effect; inconclusive = small, poorly fitted or top-dose-only effect, or another doubt; inactive = no such curve, though single readings can be large; an effect the other way counts as inactive or inconclusive. % is scaled to controls: 0 for no effect and ±100 for the full control effect.
SMILES,LmPK inh,TbPYK inhibitor,VACV mCherry inh,HCMV inh,Vaccinia Venus
C=C(C)Cn1c(Sc2nnc(C)s2)nc2c1c(=O)[nH]c(=O)n2C,1%,1%,.,-9,.
CCN(C(=O)c1cc(S(=O)(=O)N2CCOCC2)cn1C)c1ccc(OC)cc1,.,2%,-8%,-67*,-3%
CSc1ccc(CNC(=O)C2CCCN(S(=O)(=O)N(C)c3ccc(F)cc3)C2)cc1 (stereo not given),.,3%,-14%,-61*,-14%
CC1(C)CC(=O)C2=C(C1)OC(N)=C(C#N)C2c1ccc2c(c1)OCO2 (stereo not given),-10%,5%,i,-3,-14%
O=C(O)[C@H](Cc1ccccc1)N1C(=O)c2c(Cl)c(Cl)c(Cl)c(Cl)c2C1=O,1%,4%,i,?,-16%
O=S(=O)(Nc1nc2ccccc2nc1N1CCN(c2ccccn2)CC1)c1ccc(Cl)cc1,-1%,-3%,.,35,.
COc1ccc(/C=N\NC(=O)c2ccccc2Br)cc1COc1c(F)c(F)cc(F)c1F,0%,5%,-20%,-81*,?
O=C(Nc1ccc(N2CCOCC2)c(Cl)c1)c1c(F)c(F)c(F)c(F)c1F,1%,37%,-20%,-27,-17%
COc1cccc(C(=O)Nc2nc3ccccc3[nH]2)c1,14µM*,-19%,-14%[1.46 µM],-14,-20%
Cc1ccc(SCC(=O)OCC(=O)N(CCC#N)c2ccccc2)cc1C,.,-2%,-10%,-22,-6%
COc1cc(C(=O)OCC(=O)Nc2ccc(S(=O)(=O)N3CCCC3)cc2)cc(OC)c1OC,.,-10%,-24%,-4,-9%
CCOc1ccc(/C=C/C(=O)Nc2ccc(C(N)=O)cc2)cc1OC,6%,8%,0%,-39,-1%
S=c1[nH]nc(-c2ccc(Cl)cc2Cl)n1-c1ccc2c(c1)OCCO2,?,6.3µM*,-10%,5,-8%
Cc1cc(=O)oc2c(N)c(O)ccc12,-15%,-1%,i,-4,-4%
CCOC(=O)c1c(Cc2cccc(Cl)c2)c[nH]c1C,-2%,-3%,i,-62*,-7%
Cc1ccc(NCC(=O)N/N=C\c2ccc([N+](=O)[O-])o2)cc1,5%,-4%,11µM*,-82*,?
Oc1ccc2ccccc2c1N=Nc1ccccc1F,-5%,0%,.,0,.
Cc1ccc(CNC(=O)CCCNS(=O)(=O)c2cccc3nonc23)cc1,-9%,4%,-20%,16,-23%
CCCn1c2ccccc2c2cnn(CC(=O)NCCCN3CCCC(C)C3)c(=O)c21 (stereo not given),0%,4%,i,-65*,-22%
COc1cccc(/C=N/NC(=O)c2ccc(=O)n(C)c2)c1O,-5%,-3%,-5%,84,2%
O=C(CNC(=O)c1ccc(S(=O)(=O)N2CCCC2)cc1)N/N=C/c1c(Cl)cccc1Cl,1%,7%,?,-72*,-23%
CCOC(=O)c1cc(-c2ccccc2)n(-c2cccc(C(=O)Nc3cccc(C(C)=O)c3)c2)c1C,.,-3%[15.4 µM],-12%,0,?
N#CCC(CNc1ncc(C(F)(F)F)cc1Cl)OC(=O)c1ccc(Cl)cc1 (stereo not given),3%,12%,?,-62*,?
c1ccc(-c2ccccc2OCCCN2CCCCCC2)cc1,-4%,-3%,?,-72*,-27%
CCOC(=O)C1=C(C)N(c2ccccc2)C(=O)/C1=C\c1cccs1,-2%,7%,-2%,-24,2%
SMILES,LmPK inh,TbPYK inhibitor,VACV mCherry inh,HCMV inh,Vaccinia Venus
Cc1cc(C)c(NC(=O)CSc2ccc(-c3sc(-c4ccccc4)nc3C)nn2)c(C)c1,.,2%,-15%,1,-20%
Cc1cccc(NC(=O)c2sc3nc4c(cc3c2N)CCCCCC4)c1C,.,2%,0%,-82*,?
O=C(CSc1nccn1C1CCCC1)Nc1ccc(C(F)(F)F)cc1,.,-1%,-17%,-63*,-19%
COc1ccc(CN2C(=O)/C(=C/c3ccncc3)SC2=S)cc1,5%,-9%,i,-72*,0%
CC(CCc1ccccc1)NC(=O)COC(=O)c1ccc(NC(N)=O)cc1 (stereo not given),1%,-3%,.,-71*,.
CN(Cc1ccc(OC(F)F)cc1)C(=O)c1cccc(S(=O)(=O)N2CCN(c3ccccc3)CC2)c1,.,-1%,.,-63*,.
CCCN1CCN(CCCNC(=O)c2cc3c(s2)-c2ccccc2OC3)CC1,-2%,-8%,?,-23,-23%
COc1ccc(NC(=O)C2Cc3c(-c4cccc(C(N)=O)c4)ccnc3O2)cc1OC (stereo not given),.,4%,-7%,50,-1%
O=C(Nc1cccc(/C=C/c2ccccn2)c1)c1ccc(-n2cncn2)c([N+](=O)[O-])c1,.,0%,14µM*,-23,?
CC(NCc1ccc(Cl)c(Cl)c1)C(O)c1ccccc1 (stereo not given),4%,6%,i,-71*,-18%
CC(=O)Nc1ccc(S(=O)(=O)N2CCC(Oc3ccc(-n4cnnn4)cc3)CC2)cc1,4%,10%,?,-89*!,-27%
CCOc1ccc(CCN2C(=S)N([C@@H](CC(C)C)CN3CCCC3CN3C(=S)NC[C@@H]3CC(C)C)C[C@@H]2Cc2ccc(O)cc2)cc1 (stereo not given in full),.,-4%,?,-40,?
Nc1nc(N)c2cc(CNc3ccc(Cl)c(Cl)c3)ccc2n1,.,-3%,?,-69*,5.6µM*
O=C(CSc1nnnn1C1CCCCC1)Nc1cccc(NC(=O)c2ccco2)c1,1%,?,-28%,-19,-23%
Cc1ccc(O)c2ncccc12,.,1%,.,.,.
CCc1nn2c(=O)c(S(=O)(=O)Nc3ccc(C(C)C)cc3)c(C)nc2s1,-3%,-5%,-27%,-64*!,-16%
Fc1cccc(CNc2ncnc3cc(Cl)ccc23)c1F,0%,5%,-13%,?,-28%
CCCC(=O)NC(c1ccc(N(C)C)cc1)c1ccc2cccnc2c1O (stereo not given),7%,1%,?,-98*,?
COc1cc(OC)c(OC)cc1CN1CCCC(c2[nH]ncc2-c2cccc(C(F)(F)F)c2)C1 (stereo not given),.,.,-20%,.,-16%
COc1cccc(-n2c(=O)c3sc4ccccc4c3n(CC(=O)Nc3ccc(F)cc3F)c2=O)c1,.,-4%,-22%,-70*,-18%
Cc1cc(NC(=O)c2cc(-c3cccc(Cl)c3)on2)n(-c2ccccc2)n1,.,-5%,?,16,?
C[C@H](CO)N1C[C@H](C)[C@@H](CN(C)C(=O)Cc2ccccc2)OCc2cn(nn2)CCCC1=O,.,.,.,9,.
CN(Cc1ccccc1)C(=O)CSc1nc2ccccc2c(=O)n1Cc1ccco1,1%,7%,?,-80*,-2%
Cc1ccc(/C=C/C(=O)Nc2ccc([N+](=O)[O-])cc2)o1,?,?,?,16,-25%
Cc1ccc(-c2cc(C(=O)Nc3c(C)n(C)n(-c4ccccc4)c3=O)c3ccccc3n2)cc1,.,-4%,i,-63*,-7%
